Laboratory results published in ChEMBL document CHEMBL4513216, “Probing the Open Global Health Chemical Diversity Library for Multistage-Active Starting Points for Next-Generation Antimalarials” (ACS Infect Dis, 2020).
The whole screen tested about 69,000 compounds, of which about 8,600 (12%) showed an effect of 50% or more. For the sample, strong results were picked, then their nearest neighbours and some compounds at random.

What follows are compounds tested on Plasmodium berghei (assay: Screen against P. berghei liver stage (PbLuc), transformed with Luciferase, at 10uM). Conditions: tested at 10 uM.
Format: functional, HepG2

Structure (SMILES)	INHIBITION [%]
O=c1cc(CN2CCCC2)nc2n1CCCN(Cc1ccco1)C2	0.804
CNC(=O)C1(C)CN(S(=O)(=O)c2cccc(OC)c2)CCO1 (configuration not stated)	11.175
Cc1cccc(N2CCN(CCC(=O)NCc3cnc(C)cn3)CC2)c1	45.8
COc1ccc(CN(CC2CCCO2)c2nc3c(s2)c(C)nn3C)cc1 (configuration not stated)	87.1
Cc1cc(C(F)(F)F)nc(CNC(=O)CCn2cccn2)n1	58.1
CCOC(=O)N1CCC(OC)c2ccccc2N(CC(=O)NC)C(=O)C1 (configuration not stated)	42.7
CC(C)OCc1ccc(CNC(=O)NC2(CO)CCCC2)cc1	46.1
CN(C)CC1CN(Cc2nnc(C(C)(C)C)o2)CCO1 (configuration not stated)	-104
COCCN1CCC(c2nc3ccc(-c4ccccc4)cn3n2)CC1	-18.4
CNC(=O)[C@@H](c1ccccc1)N1CCC[C@H]1C(=O)NC1CCCCC1	30.9
CCN(Cc1ccc2c(c1)OCCO2)C(=O)NCCc1cnn(C)c1	8.15
O=C(NCC1(Sc2ccccc2)CC1)c1c[nH]nn1	20.8
COc1ccc(CNC(=O)Nc2cccnc2N2CCCC2)cc1	19.2
Cc1c(C(=O)NC(C)CC(=O)c2cccs2)cnn1C (configuration not stated)	40.6
Cc1nn(C)cc1-c1cc(C(=O)N2CCc3ncc(Cl)cc3C2)on1	7.15
COc1ccccc1CCNC(=O)NCC(=O)Nc1cccnc1	-21.8
CCN(CC)c1ncc(Cl)c(C(=O)NC2CCC(O)CC2)n1 (configuration not stated)	60.1
COCCn1cnc2c(F)cc(Br)cc2c1=O	47.4
COCC(=O)N1CC[C@H]2N(C)CC[C@@]2(C(=O)Nc2ccccc2)CC1	3.25
O=C1C[C@H]2[C@@H](CCN2C(=O)Cc2ccsc2)N1Cc1cccnc1	62.9
COc1ccc(CN2CCC[C@@H]3CN(C(=O)c4ccco4)C[C@@H]32)cc1	29
NC(=O)Cc1csc(NC(=O)C2CSCCC(=O)N2)n1 (configuration not stated)	32.1
Cc1nc(C(=O)N2CCC(c3cc(CCO)n(C)n3)C2)co1 (configuration not stated)	19.3
Cn1cncc1-c1nnc([C@H]2CCN(Cc3cccnc3)C2)o1	39.8
O=C1Nc2ccccc2CN(CC2CC2)C12CCNC2 (configuration not stated)	46.6
CCCn1ncc(C(=O)N2CCN(C3Cc4ccccc4C3)CC2)c1C	-20.8

Structure (SMILES)	INHIBITION [%]
Cc1csc(CCNC(=O)C2CCOC2)n1 (configuration not stated)	8.08
O=C1CSC(C(F)(F)F)c2c(O)nn(C3CCCC3)c2N1 (configuration not stated)	13.1
Cc1noc(C)c1CN1CCC[C@]2(C[C@@H](Oc3ccccn3)CO2)C1	87
CNC(=O)CCN1CCC(c2nnc(Cn3cccn3)n2C2CC2)CC1	-0.71
Cc1c(Cl)cccc1NC(=O)N1CCN(Cc2ccccn2)CC1	64.3
O=C(O)[C@]12CCCN(Cc3ccsc3)C[C@H]1CN(c1ncccn1)C2	-10.3
c1ccc(C2CN(c3ncnc4[nH]cnc34)CCO2)cc1 (configuration not stated)	-66.9
COCC(NC1CCSCC1)c1ccnn1C (configuration not stated)	47.6
O=C(c1ccc(C2CCCN2C(=O)c2cscn2)s1)N1CCSCC1 (configuration not stated)	-30.6
Cc1ccc(OCCCNC(=O)CN(C)c2ccc(C#N)cn2)cc1	49.3
COc1ccc(S(=O)(=O)NC2(CC(N)=O)CCC2)cc1	42.7
O=C(c1ccc[nH]1)N1CCCn2c(nnc2Cn2cccn2)C1	-17.2
O=C(c1cccnc1)N1C[C@H]2CC[C@@H](C1)N(Cc1ccc(F)cc1Cl)C2	-30
COc1ccc2c(c1)C(C(=O)N(C)CCc1scnc1C)CC(=O)N2 (configuration not stated)	44.3
CSCCC(=O)N1CCN(CC(O)C(C)(C)C)CC1 (configuration not stated)	-46.4
O=C(CN1CCc2cncnc2C1)NC(C1CC1)C1CC1	57
CCc1nccn1-c1cccc(C2CCCN2)n1 (configuration not stated)	31.3
Fc1ccccc1Cn1c(C2CCNCC2)cc2cccnc21	52.55
CN(C)CCOc1ccc(N(C)S(=O)(=O)c2cnn(C)c2)cc1	32.3
OCC1CCCCN1CCn1ccnc1-c1nc2ccccc2[nH]1 (configuration not stated)	38.8
Cn1nccc1CCC(=O)N1CCCC(c2cnccn2)C1 (configuration not stated)	25.6
Cc1nc(C)c2c(n1)CCN(C(=O)CC1CC1)CC2	19.9
CN(C)C(=O)C1(c2cnccn2)CCCN1C(=O)Cc1ccccc1 (configuration not stated)	28.475
CC(C)Cc1noc(CN2CCOCC2)n1	1.48
Cc1cc(C(=O)N2CCCC(n3cncn3)C2)no1 (configuration not stated)	11.235
O=C(c1cc(C2CC2)on1)N1CCCC(n2cncn2)C1 (configuration not stated)	56.6
